# LAP4 TOR yeast: modulators of LAP4-GFP expression in yeast, primary screen, S. cerevisiae, multiplex flow cytometry, MLPCN library | 3 h; median GFP as percent of DMSO wells | GFP response vs DMSO, % at 10 µM | actives 0.34% (n = 320,000);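 active = GFP response vs DMSO above a set limit, about the screen mean plus 3 SD, cut at about 150% in these data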
# AGP1 TOR yeast: modulators of AGP1-GFP expression in yeast TOR pathway, primary screen, cell-based, multiplex flow cytometry, S. cerevisiae, MLPCN library; 3 h; GFP as percent of DMSO wells; GFP response vs DMSO, % at 10 µM; actives 0.02% (n = 320,000); AID 2066, 2009;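 active = GFP response relative to DMSO above a set limit, near screen average plus 3 SD, cut at about 150% in these data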;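 also: median GFP channel fluorescence of the gated AGP1 strain per well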
# Efflux pump mplx: inhibitors of Candida efflux pumps in yeast, primary screen, S. cerevisiae, Nile Red, multiplex. S. cerevisiae Candida pump triplex. inhibition, % at 10 µM. actives 0.44% (n = 330,000). AID 485275, 2010;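 active = plate passing quality check with inhibition over a set limit, or well fluorescence over plate mean plus 4 SD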;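 also: Nile Red retained in pooled yeast measured as flow cytometry median fluorescence; 0% = buffer negative control and 100% = Enniatin B positive control; higher means more Nile Red kept so more efflux inhibition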
# RPL19A TOR yeast: RPL19A-GFP expression modulators in yeast, primary screen, cell-based, S. cerevisiae, multiplex flow cytometry, MLPCN | AID 2025, 2009 | S. cerevisiae RPL19A-GFP strain, 3 h; hits give low values | percent response vs DMSO, % at 10 µM | actives 0.3% (n = 330,000);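 active = percent response vs DMSO below 50%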;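 also: median channel GFP fluorescence of the barcoded RPL19A-GFP strain; ratio of sample median GFP to plate DMSO average so 100% = DMSO; lower means less RPL19A-GFP as with rapamycin TOR inhibition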
# CIT2 TOR yeast: modulators of CIT2-GFP expression in yeast, primary screen, S. cerevisiae, GFP fusion, multiplex flow cytometry, MLPCN library | actives 0.065% (n = 320,000) | S. cerevisiae CIT2-GFP strain, 3 h; 100 means same as DMSO wells | AID 2029, 2009 | GFP response vs DMSO, % at 10 µM;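 active = GFP response relative to DMSO above a set limit, near the screen mean plus 3 SD, cut at about 150% in these data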;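 also: ratio of well median GFP fluorescence to mean of DMSO wells on the plate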
# MEP2 TOR yeast: modulators of MEP2-GFP levels in yeast, primary screen, S. cerevisiae, multiplex flow cytometry, MLPCN library; S. cerevisiae MEP2-GFP strain, 3 h; 100% = DMSO control level; GFP response vs DMSO, % at 10 µM; actives 0.51% (n = 330,000);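 active = GFP response versus DMSO above a set limit, roughly screen mean plus 3 SD, cut at about 180% in these data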;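 also: median GFP fluorescence of the barcode-gated MEP2-GFP cells per well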
# Yeast cmpd fluor: compound fluorescence in yeast efflux pump counter-screen | shares compounds with Efflux pump mplx | AID 588517 | fluorescence ratio to DMSO, % at 10 µM | S. cerevisiae AD/pABC3, flow cytometry | actives 4% (n = 1,700);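 active = fluorescence ratio to DMSO above its plate's cutoff, the plate mean ratio plus 5 SD, cut at about 210% in these data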;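 also: unstained yeast with no Nile Red so the signal is compound autofluorescence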
# CaMdr1 efflux inh: inhibitors of Candida albicans Mdr1 efflux, confirmation, flow cytometry, singleplex, Cherry Pick1 set; S. cerevisiae AD/CaMDR1, Nile Red efflux; shares compounds with Efflux pump mplx; actives 1% (n = 1,700); inhibition, % at 10 µM; in the data active = inhibition above about 26%;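 also: 0% = DMSO vehicle and 100% = reference inhibitor; higher means more Nile Red retained so more efflux inhibition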
# CaCdr2 efflux inh: inhibitors of Candida albicans Cdr2 efflux pump, confirmation, S. cerevisiae AD/CaCDR2, flow cytometry, cherry pick 1, singleplex; actives 4% (n = 1,700); Nile Red retention; shares compounds with Efflux pump mplx; Nile Red retention ratio vs DMSO, % at 10 µM; in the data active = Nile Red retention ratio vs DMSO above about 190%;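 also: higher ratio means more blocking of Cdr2 efflux of the dye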
# Cdr1 pump inh: inhibitors of Candida albicans Cdr1 efflux pump, confirmation, S. cerevisiae AD/CaCDR1, flow cytometry, cherry pick 1, singleplex. shares compounds with Efflux pump mplx. actives 1% (n = 1,700). Nile Red efflux. AID 588522, 2011. inhibition, % at 10 µM;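 active = inhibition above the screen-wide mean plus twice its standard deviation, cut at about 32% in these data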
# Starred values were filed as active, the others as inactive; nt = no result shown. Hits are enriched below; roughly 1.3% of the tested compounds scored in any of these assays.
SMILES,LAP4 TOR yeast,AGP1 TOR yeast,Efflux pump mplx,RPL19A TOR yeast,CIT2 TOR yeast,MEP2 TOR yeast,Yeast cmpd fluor,CaMdr1 efflux inh,CaCdr2 efflux inh,Cdr1 pump inh
Nc1ccc2c3c(cccc13)CC2,104,107,1.8*,102,96,111,122,0,121,0
COc1ccc(S(=O)(=O)NCCc2c[nH]c3ccc(Cl)cc23)cc1,101,107,0,101,103,109,nt,nt,nt,nt
Cc1cc(C)cc(NC(=O)c2cnn(-c3ccccc3)c2C2CCNCC2)c1,93,100,0,105,99,105,nt,nt,nt,nt
COc1ccc(-c2cc(C(=O)N3CCN(c4ccccc4O)CC3)c3ccccc3n2)cc1OC,97,96,-1,100,98,103,nt,nt,nt,nt
CN1C(=S)SC2CS(=O)(=O)CC21C (stereo not given),104,102,0,104,96,102,nt,nt,nt,nt
COC(=O)C1=C(C)N(C)C(=O)NC1c1ccc(O)c(Cl)c1 (stereo not given),95,107,0,99,102,103,nt,nt,nt,nt
NC1=NC[C@@H](Cc2ccc(O)cc2)N1CCc1cccc(F)c1,92,106,0,100,105,103,109,0,98,0
NCCSc1c(-c2ccccc2)[nH]c2ccccc12,98,112,0,106,122,103,nt,nt,nt,nt
CC(=O)N1c2ccc(S(=O)(=O)NCC3CCC(C(=O)N4CCC(C)CC4)CC3)cc2CC1C (stereo not given),108,93,0,94,95,89,nt,nt,nt,nt
C=C[C@](C)(CC[C@@]1(C)C(C)CC(OC2OC(C)C(OC3OC(COC(C)=O)C(O)C(O)C3O)C(O)C2O)[C@@]2(C)C(C)=CCCC12)OC1OC(C)C(O[C@@H]2O[C@@H](C)C(O)C(O)[C@H]2O)C(O)C1O (stereo not given in full),93,87,1.4*,89,85,85,113,0,129,0
CCOC(=O)C(NC(=O)c1cccc(Cl)c1)(Nc1nnc(C)s1)C(F)(F)F (stereo not given),88,91,9.7*,100,90,101,106,0,108,0
CC1CCN(C(=O)Cn2c3ccccc3c3nc4n(c(=O)c32)CCCS4)CC1,108,107,0,104,109,113,nt,nt,nt,nt
Cc1cccc(Nc2cc(=O)[nH]c(=O)[nH]2)c1,95,102,6.5*,104,107,101,102,0,116,0
CCn1ncc(Br)c1C(=O)Nc1cc(C)cc(C)c1,97,100,6.5*,101,104,100,108,0,106,0
NS(=O)(=O)c1cccc(NC(=O)c2ccc(NS(=O)(=O)c3cccc([N+](=O)[O-])c3)cc2)c1,111,111,0,95,106,103,nt,nt,nt,nt
O=C(CC1C[C@H](C(=O)N2CCOCC2)[C@@]2(CCC3CCCC3)c3[nH]c4ccccc4c3CCN2C1=O)NCC12CC3CC(CC(C3)C1)C2 (stereo not given in full),96,99,1.2*,90,92,86,109,0,123,0
CCN(CC(=O)NCc1cccs1)C(=O)/C=C/c1ccc(Cl)c(Cl)c1,97,100,0,92,95,96,nt,nt,nt,nt

# Screening results (PubChem)
